# Screening data deposited in PubChem by several laboratories.
# HMGR II inh – inhibitors of class II HMG-CoA reductase from Enterococcus faecalis; inhibition, % at 10 µM; 190,000 compounds, 0.41% hits; purified E. faecalis HMGR, NADPH absorbance 340 nm kinetic; AID 1066;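 active means inhibition above a set limit, the median over all tested compounds plus 3 SD, cut at about 9.5% in these data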;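 further: enzyme runs in reverse so mevalonate oxidation gives rising NADPH absorbance; 0% = complete reaction with DMSO and 100% = background rate lacking mevalonate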
# Furin inhibitor – inhibitors of human furin. 220,000 compounds, 0.061% hits. AID 463115. inhibition, % at 20 µM or 30 µM. P09958. purified furin, fluorogenic substrate cleavage; in the data active means inhibition above about 25%
# EP2 mod – modulators of human EP2 prostaglandin E2 receptor | AID 940 | EP2-expressing cells, cAMP HTRF FRET, PGE2 co-stimulation | induction, % at 25 µM | 260,000 compounds, 0.83% hits;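 active means compounds whose cAMP rise, as percent of the full-agonist control response, exceeds 60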;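 further: rat C6 glioma line stably carrying human EP2 under a CMV promoter; the protocol text gives 20 µM as final concentration; 100% = response of wells given 1 µM PGE2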
# Target sequence (P43116 whole entry, looked up): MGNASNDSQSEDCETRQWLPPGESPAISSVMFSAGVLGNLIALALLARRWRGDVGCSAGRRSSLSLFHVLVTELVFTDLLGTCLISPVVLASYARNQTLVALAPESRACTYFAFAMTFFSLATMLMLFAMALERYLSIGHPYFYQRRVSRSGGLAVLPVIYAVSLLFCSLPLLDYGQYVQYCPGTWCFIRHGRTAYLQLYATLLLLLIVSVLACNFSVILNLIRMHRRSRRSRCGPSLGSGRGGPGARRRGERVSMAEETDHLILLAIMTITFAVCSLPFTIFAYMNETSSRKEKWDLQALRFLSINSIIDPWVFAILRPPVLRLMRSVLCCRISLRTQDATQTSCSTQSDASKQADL
# PGE2 EP2 inh – blocks the human prostaglandin E2 receptor EP2. P43116. C6 glioma cells expressing human EP2, cAMP TR-FRET; cells stimulated with saturating PGE2. inhibition, % at 25 µM. 260,000 compounds, 0.52% hits. AID 1422;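 active means percent inhibition above 40 after rounding to a whole number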;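 further: rat C6 glioma host cells with rolipram phosphodiesterase inhibitor present; the protocol text gives 20 µM as final concentration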
# m-calpain inh – blocks pig calpain II enzyme activity | purified calpain II, fluorogenic peptide substrate, 30 min | inhibition, % at 16 µM | 220,000 compounds, 0.37% hits;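 active means inhibition above about 50%, limit read from the data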
# * marks the source's active call; other numbers are inactive results; . = no result given; ! = a repeat was not active. In the library only some 1.9% were active in any assay of this set; here they are far more common.
SMILES,HMGR II inh,Furin inhibitor,EP2 mod,PGE2 EP2 inh,m-calpain inh
O=C(Cc1n[nH]c(=O)c2ccccc12)N1CCCCC1CN1CCCC1 (stereo not drawn),.,.,-55,7,.
CN(CCC(N)CC(=O)N[C@H]1C=CC(n2ccc(N)nc2=O)O[C@@H]1C(=O)O)C(=N)N (stereo partly drawn),.,.,-8,10,.
COc1cc2c3cc1Oc1cc(ccc1O)C[C@@H]1c4c(cc(OC)c(O)c4Oc4ccc(cc4)C[C@H]3N(C)CC2)CCN1C,-1,-11,-18,18,-21
Cc1cccc(-n2c(O)c(/C=C/C=Nc3ccccc3)c(=O)[nH]c2=O)c1,0,31*,-12,7,14
Cc1nc(-c2ccccc2)c(CC(=O)N(CCN(C)C)C2CCCC2)s1,.,.,-6,4,.
O[C@H](CN1CC1)[C@@H](O)CN1CC1,.,.,22,42*,.
CCCC(=O)NC(Oc1ccc(C(C)=O)cc1)C(Cl)(Cl)Cl (stereo not drawn),-7,-16,-10,6,24
CN(C)C(=S)SSC(=S)N(C)C,-5,-38,-37,125*,-43
O=C(O)c1cc(N=Nc2ccc([As](=O)(O)O)cc2)ccc1O,.,.,33,43*,.
O=C(O)[C@@H]1C[C@H]1[C@@H](NP(=O)(c1ccccc1)c1ccccc1)c1ccccc1,21*,-20,38,13,-11
CN1CCC2(CC1)CC(=O)c1cc(Cl)ccc1O2,.,.,-18,6,.
CCCN1CCc2cc(O)cc3c2[C@H]1Cc1ccc(O)c(O)c1-3,.,.,9,77*!,.
C[C@]12Cc3cnc(-c4ccccc4)nc3C[C@@H]1CC[C@H]1[C@H]2CC[C@@]2(C)[C@H]1CC[C@]2(C)O,.,.,0,49*,.
O=C(Nc1ccccc1)c1c(O)c2c(n(Cc3ccco3)c1=O)CCCC2,.,-24,65*,4,-40
O=C(CN1C2CCC1CC(O)(c1ccco1)C2)Nc1ccc2[nH]c(=O)[nH]c2c1 (stereo not drawn),.,.,19,.,.
CN1C(=O)C(C2(C#N)CCCCC2)C(=O)N(C)C1=O,0,-11,29,9,-19
Cn1ccnc1C1(O)CC2CCC(C1)N2CC(=O)Nc1ccccc1N1CCCCC1 (stereo not drawn),.,.,-25,.,.
CC[C@@H]1[C@@H]2Cc3ccc(O)cc3[C@@]1(CC)CCN2C,.,.,14,52*,.
Cc1cccc(C)c1NC(=O)c1cccn(Cc2ccc3c(c2)OC(F)(F)O3)c1=O,-5,3,30,3,23
CCCCCc1nc2c(c(=O)c3ccccc3n2C)c(=O)n1C1CCCCCC1,-5,-20,-14,121*,38
Cc1cccc(NP(=O)(Oc2ccccc2F)Oc2ccccc2F)c1C,-5,8,65*,7,40
CC1=NN(c2ccccc2)C(=O)[C@H]1N=Nc1ccc([As](=O)(O)O)c(O)c1,.,.,46,43*,.
COc1cc2c3cc1Oc1c(O)c(OC)cc4c1[C@@H](Cc1ccc(cc1)Oc1cc(ccc1O)C[C@@H]3N(C)CC2)N(C)CC4,.,.,-7,48*,.
CCCCC(CC)CNCC(O)c1ccccc1 (stereo not drawn),15*,-3,7,7,8
Cc1c([C@@H](C)[C@H]2NC[C@H](C)C[C@@H]2O)ccc2c1C[C@@H]1[C@@H]2CC=C2C[C@@H](O)CC[C@@]21C,.,.,8,43*,.
SMILES,HMGR II inh,Furin inhibitor,EP2 mod,PGE2 EP2 inh,m-calpain inh
CCOC(=O)C1(c2ccccc2)CCN(CC(=O)Nc2cccc3ccccc23)CC1,-2,-19,63*,6,19
Oc1ccc(/C=N/NP(=S)(c2ccccc2)c2ccccc2)cc1,-3,-3,1,2,47
Cc1ccc(-c2nn(Cc3ccccc3)cc2C(=O)O)cc1,.,-27,0,2,-12
COc1ccc(C2(O)CC3CCC(C2)N3CCCC(=O)c2ccc(C)cc2)cc1 (stereo not drawn),.,.,-57,.,.
Cc1cc(C)c2c(CC(=O)N(CCN(C)C)C3CCN(C)CC3)c(C)[nH]c2c1,.,.,-47,8,.
CCOC(=O)C1(c2ccccc2)CCN(Cc2cccc(C(=O)O)c2)CC1,-10,-18,18,25,1
COc1cc(CN2C3CCC2CC(O)(c2nccn2C)C3)ccc1OC(C)C (stereo not drawn),.,.,-29,9,.
O=P(O)(OP(=O)(O)c1ccccc1)c1ccccc1 (tested in a mixture with another compound),.,.,33,49*,.
O=C1C(Cl)=C(Cl)C(=O)C(Cl)=C1Cl,.,.,-36,109*,.
Cc1ccc(C=C2C(=O)NC(=S)NC2=O)o1,.,.,-106,114*,.
COc1ccccc1CN(CCN(C)C)C(=O)Cc1coc2cc(C)ccc12,.,.,-71,21,.
Cc1nc2ccc(NC(=O)CN3C4CCC3CC(O)(c3ccco3)C4)cc2[nH]1 (stereo not drawn),.,.,-4,.,.
CC(C)Oc1cc(-n2c(=S)[nH]c3ccccc3c2=O)c(Cl)cc1Cl,-6,-11,-26,16,63*
Oc1c(Cl)c(Cl)c(Cl)c(Cl)c1Cl (tested in a mixture with another compound),.,.,-21,65*,.
COc1ccc(C[C@@H]2C(=O)N[C@H](C)C(=O)N(C)[C@@H]3C(=O)N(C)[C@@H](Cc4ccc(O)c(c4)Oc4ccc(cc4)[C@H]3O)C(=O)N[C@@H](C)C(=O)N[C@H](C)C(=O)N2C)cc1,.,.,27,43*,.
COc1ccc2[nH]c(C)c(CCNCc3cc(OC)c(OC)c(OC)c3)c2c1,-3,-20,-13,15,-32
CC(C)Oc1cccc(NC(=O)c2cccn(Cc3ccc4c(c3)OC(F)(F)O4)c2=O)c1,14*,1,-10,9,-14
S=P(C1CCCCC1)(C1CCCCC1)[C@H](c1cccnc1)N1CCCC1,.,.,34,39,.
COc1cc(/C=N/NP(=S)(c2ccccc2)c2ccccc2)ccc1O,-1,-10,-12,11,53*
c1ccc(-c2cc(-c3ccccc3)[n+](-c3ccccc3)c(-c3ccccc3)c2)cc1,.,-12,-78,64*,11
CC1CCCN(C(=O)CN2C3CCC2CC(O)(c2ccco2)C3)C1 (stereo not drawn),.,.,-26,.,.
C[C@@H](O)CN(CCN(C[C@@H](C)O)C[C@@H](C)O)C[C@@H](C)O.O=[N+]([O-])O.[Cu],.,.,14,41*,.
COc1ccc(OCC(=O)N2CCN(Cc3cc(OC)c(OC)cc3OC)CC2)cc1,.,.,4,7,.
CC(=O)Nc1ccc(C=C2C(=O)NC(=S)NC2=O)cc1,.,.,10,12,.
COc1c(C)cccc1CN1C2CCC1CC(O)(c1ccccc1F)C2 (stereo not drawn),.,.,-41,3,.
